# According to the supplement of paper PMC7184167:
# Counter-ions that a name gives are not always drawn.
# Tested on: replication-induced senescent mouse newborn dermal fibroblasts (NBF)
# Test: relative cell viability of senescent cells (fraction); higher = less killing of senescent cells
# Conditions: 1 µM; 3 days
# Experimental: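 Replication-induced senescent newborn mouse skin fibroblasts (NBFs) in 24-well plates were treated with a Selleck FDA-approved drug library at 1 µM for 3 days.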
row,Compound,relative cell viability
1,CNC(=C[N+](=O)[O-])NCCSCc1ccc(CN(C)C)o1 [Ranitidine Hydrochloride],1.1
2,CCOc1ccc(Cc2cc([C@@H]3O[C@H](CO)[C@@H](O)[C@H](O)[C@H]3O)ccc2Cl)cc1 [Dapagliflozin],1.2
3,COc1ccccc1OCC(O)COC(N)=O (centres undefined) [Methocarbamol],1.03
4,CC(C)Cn1cnc2c(N)nc3ccccc3c21 [Imiquimod],0.273
5,Nc1ccccc1NC(=O)c1ccc(CNC(=O)OCc2cccnc2)cc1 [Entinostat (MS-275)],0.536
6,CCc1c2c(nc3ccc(OC(=O)N4CCC(N5CCCCC5)CC4)cc13)-c1cc3c(c(=O)n1C2)COC(=O)[C@]3(O)CC [Irinotecan],0.893
7,Cc1ccc(C(=O)Nc2ccc(CN3CCN(C)CC3)c(C(F)(F)F)c2)cc1C#Cc1cnc2cccnn12,0.964
8,CCN(CC)CCNC(=O)c1c(C)[nH]c(/C=C2\C(=O)Nc3ccc(F)cc32)c1C [Sunitinib Malate],1.1
9,CC(C(=O)O)c1cccc(Oc2ccccc2)c1 (centres undefined) [Fenoprofen Calcium],1.13
10,NS(=O)(=O)Cc1noc2ccccc12 [Zonisamide],1.11
11,Cc1nc(C(=O)NCC(=O)O)c(O)c2ccc(Oc3ccccc3)cc12 [Roxadustat (FG-4592)],1.03
12,CN1C(C(=O)Nc2ccccn2)=C(O)c2ccccc2S1(=O)=O [Piroxicam],0.562
13,Nc1nc(=O)n([C@@H]2CS[C@H](CO)O2)cc1F [Emtricitabine],1.04
14,Cc1ccc(NC(=O)C2(c3ccc4c(c3)OC(F)(F)O4)CC2)nc1-c1cccc(C(=O)O)c1 [VX-809 (Lumacaftor)],0.838
15,CCn1cc(C(=O)O)c(=O)c2cc(F)c(N3CCNCC3)nc21 [Enoxacin],1.05
16,CCOC(=O)[C@H](CCc1ccccc1)N[C@@H](C)C(=O)N1[C@H](C(=O)O)C[C@@H]2CCC[C@@H]21 [Ramipril],0.96
17,COc1cc2/c(=N/c3ccc(Br)cc3F)nc[nH]c2cc1OCC1CCN(C)CC1 [Vandetanib (ZD6474)],0.464

row,Compound,relative cell viability
1,CNS(=O)(=O)CCc1ccc2[nH]cc(C3CCN(C)CC3)c2c1 [Naratriptan HCl],1.14
2,Cn1cnc2c(F)c(Nc3ccc(Br)cc3Cl)c(C(=O)NOCCO)cc21 [Selumetinib (AZD6244)],0.897
3,Cc1cn([C@@H]2C[C@@H](O)[C@H](CO)O2)c(=O)[nH]c1=O [Telbivudine],1
4,CC(=O)[C@H]1CC[C@H]2[C@@H]3CCC4=CC(=O)CC[C@]4(C)[C@H]3CC[C@]12C [Progesterone],0.968
5,CNC(=O)c1ccccc1Sc1ccc2c(/C=C/c3ccccn3)n[nH]c2c1 [Axitinib],0.908
6,CN(C)CC/C=C1/c2ccccc2Sc2ccc(Cl)cc21 [Chlorprothixene],1.1
7,Nc1ccc(S(=O)(=O)Nc2ncccn2)cc1 [Sulfadiazine],1.11
8,COC(=O)C1=C(C)NC(C)=C(C(=O)OC(C)C)C1c1cccc2nonc12 (centres undefined) [Isradipine],0.977
9,CN/C(=N\CCSCc1nc[nH]c1C)NC#N [Cimetidine],1.01
10,NS(=O)(=O)c1cc2c(cc1Cl)N=CNS2(=O)=O [Chlorothiazide],0.952
11,CCN1CCN(C(=O)N[C@@H](C(=O)N[C@@H]2C(=O)N3C(C(=O)O)=C(CSc4nnnn4C)CS[C@H]23)c2ccc(O)cc2)C(=O)C1=O [Cefoperazone],1.03
12,Clc1ccc2nsnc2c1NC1=NCCN1 [Tizanidine HCl],0.994
13,COc1cnc(NS(=O)(=O)c2ccc(N)cc2)nc1 [Sulfameter],0.763
14,Cn1c(=O)c2nc[nH]c2n(C)c1=O [Theophylline],0.828
15,CO[C@H]1C[C@@H]2CC[C@@H](C)[C@@](O)(O2)C(=O)C(=O)N2CCCC[C@H]2C(=O)O[C@H]([C@H](C)C[C@@H]2CC[C@@H](OCCO)[C@H](OC)C2)CC(=O)[C@H](C)/C=C(\C)[C@@H](O)[C@@H](OC)C(=O)[C@H](C)C[C@H](C)/C=C/C=C/C=C/1C [Everolimus (RAD001)],0.765
16,"Cc1[nH]c(/C=C2\C(=O)Nc3ccccc32)c(C)c1CCC(=O)O [Orantinib (TSU-68, SU6668)]",0.577
17,Cc1[nH]c2ccccc2c1CCNCc1ccc(/C=C/C(=O)NO)cc1 [Panobinostat (LBH589)],1.08
